Test results reported in ChEMBL document CHEMBL3433997, “St. Jude Leishmania screening dataset” (2016).

Assays:
Type in all cases: functional
[1] = target: Solute carrier family 2, facilitated glucose transporter member 1 (Homo sapiens) (UniProt P11166); assay: ST_JUDE_LEISH: Cytotoxicity at 2uM final concentration against transgenic Leishmania Mexicana promastigotes LmGLUT1 that are glucose transport deficient and complemented with the human glucose transporter GLUT1. Activity is measured by DNA content using SYBR green in vitro
[2] = target: Hexose transporter 1 (Plasmodium falciparum) (UniProt O97467); assay: ST_JUDE_LEISH: Cytotoxicity at 2uM final concentration against transgenic Leishmania Mexicana promastigotes LmPfHT that are glucose transport deficient and complemented with the Plasmodium falciparum hexose transporter. Activity is measured by DNA content using SYBR green in vitro
[3] = target: Glucose transporter (Leishmania mexicana) (UniProt O61059); assay: ST_JUDE_LEISH: Cytotoxicity at 2uM final concentration against transgenic Leishmania Mexicana promastigotes LmGT2 that are glucose transport deficient and complemented with the L. Mexicana glucose transporter 2. Activity is measured by DNA content using SYBR green in vitro

Sequence of Solute carrier family 2, facilitated glucose transporter member 1 (Homo sapiens) (P11166 whole entry): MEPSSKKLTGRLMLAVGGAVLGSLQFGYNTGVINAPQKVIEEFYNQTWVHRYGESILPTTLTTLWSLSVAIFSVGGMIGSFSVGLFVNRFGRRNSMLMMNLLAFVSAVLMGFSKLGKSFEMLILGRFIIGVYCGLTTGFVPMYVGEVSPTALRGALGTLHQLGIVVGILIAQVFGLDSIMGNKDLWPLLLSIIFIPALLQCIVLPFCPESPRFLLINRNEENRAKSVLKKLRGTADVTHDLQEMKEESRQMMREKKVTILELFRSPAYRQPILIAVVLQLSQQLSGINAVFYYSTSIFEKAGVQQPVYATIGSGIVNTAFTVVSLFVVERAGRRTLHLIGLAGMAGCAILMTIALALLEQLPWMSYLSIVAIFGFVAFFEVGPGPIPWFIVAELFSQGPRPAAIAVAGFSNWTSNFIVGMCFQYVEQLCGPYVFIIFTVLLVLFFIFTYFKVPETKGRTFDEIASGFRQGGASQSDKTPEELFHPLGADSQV

COc1cc(Cc2cnc(N)nc2N)cc(OCCCCCCN2C(=O)c3ccccc3C2=O)c1OC
inhibition [1]: 7.29% | inhibition [2]: 4.53% | inhibition [3]: 5.48%

CC1(C)N=C(N)N=C(N)N1c1ccc(Br)cc1
inhibition [1]: 0.61% | inhibition [2]: 1.29% | inhibition [3]: 3.63%

O=C(CCCCCCc1ccccc1)Nc1ccc2nc3c(c(NCc4ccccc4)c2c1)CCCC3
inhibition [1]: -0.24% | inhibition [2]: 1.39% | inhibition [3]: -2.98%

COc1cccc(Cc2cnc3nc(N)nc(N)c3c2C)c1
inhibition [1]: 2.99% | inhibition [2]: 1.68% | inhibition [3]: 3.44%

CC(C)CC1c2[nH]c3ccccc3c2CCN1C(=O)CCc1ccccc1 (configuration not stated)
inhibition [1]: 5.53% | inhibition [2]: 5.28% | inhibition [3]: 4.41%

CCOC(=O)c1cnc2c(OC)cc(OC)c(Cl)c2c1Nc1cccc(C)c1C
inhibition [1]: 0.67% | inhibition [2]: -0.69% | inhibition [3]: -6.14%

N#Cc1ccc(C2CCN(CC[C@H](N)Cc3ccc(Cl)s3)CC2)cc1
inhibition [1]: 22.8% | inhibition [2]: 10.7% | inhibition [3]: 15.8%

Cc1cc(N2CCOCC2)nc(Nc2ccc(NC(=O)c3cccc4ccccc34)cc2)n1
inhibition [1]: 7.25% | inhibition [2]: 8.47% | inhibition [3]: 5.87%

CCCCCCOc1ccc(C(=O)NCCCC2CCCN(CCCCCNC(=O)C=Cc3ccc(Cl)c(Cl)c3)C2)cc1 (configuration not stated)
inhibition [1]: -0.52% | inhibition [2]: 0.51% | inhibition [3]: 1.31%

CC(C)Nc1cc(C(=O)N[C@@H](Cc2ccccc2)[C@H](O)CNC2CCOCC2)c(F)c(N2CCCCS2(=O)=O)c1
inhibition [1]: 6.75% | inhibition [2]: 5.16% | inhibition [3]: 4.99%

O=C(c1cccc(-c2cccc(-c3nc4ccccc4[nH]3)c2)c1)N1CCCCC1CN1CCC(O)C1 (configuration not stated)
inhibition [1]: 0.33% | inhibition [2]: 0.78% | inhibition [3]: 0.03%

CCCC[C@@H](C(=O)NCc1ccccc1C(F)(F)F)N1C(=O)CCC1C(=O)Nc1ccc([N+](=O)[O-])cc1 (some centres not stated)
inhibition [1]: 1.1% | inhibition [2]: 2.37% | inhibition [3]: 2.75%

O=C(c1cccc(COc2ccc3c(c2)CCN(C2CCCC2)CC3)c1)N1CCN(c2ccncc2)CC1
inhibition [1]: 8.85% | inhibition [2]: 5.59% | inhibition [3]: 7.88%

CC(CN1CCN(C)CC1)C(=O)Nc1cccc(-c2ccc(-c3nc4cc(C(F)(F)F)ccc4[nH]3)cc2)c1 (configuration not stated)
inhibition [1]: 5.29% | inhibition [2]: 4.14% | inhibition [3]: 5.41%

CCNc1cc(C(=O)N[C@@H](Cc2ccccc2)[C@H](O)CNCCc2cccc(C(F)(F)F)c2)cc(N2CCCC2=O)c1
inhibition [1]: 1.16% | inhibition [2]: 1.57% | inhibition [3]: -0.87%

COc1ccc2nccc([C@@H](O)CN3CCC(NC(=O)c4ccc5cc[nH]c5c4)CC3)c2c1
inhibition [1]: 4.43% | inhibition [2]: 4.82% | inhibition [3]: 1.32%

CC(C)(C)c1cc(Cn2ccnc2)cc(C(C)(C)C)c1O
inhibition [1]: 6.9% | inhibition [2]: 9.32% | inhibition [3]: 4.9%

COc1ccc(NC(=O)/C=C/c2ccccc2Cl)cc1OCCN1CCC(NC2CC2)CC1
inhibition [1]: 8.25% | inhibition [2]: 5.69% | inhibition [3]: 4.32%

COc1ccccc1C(=O)N1CCN(Cc2cccs2)CC1
inhibition [1]: 7.76% | inhibition [2]: 7.28% | inhibition [3]: 9.06%

CCCCCc1ccc(N2C(N)=NC(N)=NC2(C)C)cc1
inhibition [1]: 3.51% | inhibition [2]: 2.87% | inhibition [3]: 4.35%

O=C(Nc1ccc(OC2CCN(Cc3ccc(F)cc3)C2)c(Cl)c1)c1ccc(F)cc1 (configuration not stated)
inhibition [1]: -0.04% | inhibition [2]: -0.69% | inhibition [3]: -1.62%

CSc1ccccc1NC(=S)NC1CCN(CCCCCNC(=O)/C=C/c2ccc(Cl)c(Cl)c2)CC1
inhibition [1]: 4.66% | inhibition [2]: 4.89% | inhibition [3]: 4%

Cc1nc(NC(=N)N)nc2cc3c(cc12)CCC3
inhibition [1]: 0.91% | inhibition [2]: 0.44% | inhibition [3]: 0.48%

COc1ccc2nccc([C@@H](O)CN3CCC(NCc4nc5c([N+](=O)[O-])cccc5[nH]4)CC3)c2c1
inhibition [1]: 2.43% | inhibition [2]: 2.99% | inhibition [3]: 1.31%

Cc1[nH]c(C)c(-c2ccc(OCc3cccc(C(F)(F)F)c3)nc2)c(=O)c1Br
inhibition [1]: 44.5% | inhibition [2]: 64.4% | inhibition [3]: 35%

Cc1cc(N[C@@H](Cc2ccccc2)C(=O)NCc2cccs2)nc(Nc2ccccc2)n1
inhibition [1]: 9.96% | inhibition [2]: 9.21% | inhibition [3]: 3.98%

O=C(NCCCCN1CCN(c2nsc3ccccc23)CC1)c1ccccc1C(=O)NCCCCN1CCN(c2nsc3ccccc23)CC1
inhibition [1]: 2.17% | inhibition [2]: -0.52% | inhibition [3]: -0.08%

CC(C)(C)c1ccc2[nH]c(-c3ccc(C(=O)NCc4cccc(C(F)(F)F)c4)cc3)nc2c1
inhibition [1]: -0.02% | inhibition [2]: 0.63% | inhibition [3]: 3.09%

Cc1ccc(CNC(=O)[C@H](Cc2ccccc2)Nc2cc(C)nc(NCc3ccccc3C)n2)cc1
inhibition [1]: 5.69% | inhibition [2]: 5.01% | inhibition [3]: 2.6%

CCNc1cc(C(=O)N[C@@H](Cc2ccccc2)[C@H](O)CNC(C)(C)Cc2cccc(OC)c2)cc(N2CCCC2=O)c1
inhibition [1]: -2.08% | inhibition [2]: -1.02% | inhibition [3]: -0.38%

CCN(CC)CCCC(C)N=c1cc(C=Cc2ccccc2Cl)[nH]c2cc(Cl)ccc12 (configuration not stated)
inhibition [1]: 3.06% | inhibition [2]: 3.03% | inhibition [3]: 1.56%

CCOC(=O)c1cnc2c(C(F)(F)F)cccc2c1Nc1ccc(O)cc1
inhibition [1]: 10.8% | inhibition [2]: 8.44% | inhibition [3]: 9.59%

Nc1cccc(CNCc2ccc(-c3cccc(-c4nc5ccccc5[nH]4)c3)cc2)c1
inhibition [1]: 1.2% | inhibition [2]: 0.24% | inhibition [3]: -0.54%

CC(C)c1cc2c(cc1O)C(Cc1ccccc1Cl)N(C)CC2 (configuration not stated)
inhibition [1]: 2.73% | inhibition [2]: -0.25% | inhibition [3]: 0.89%

O=C(n1c(-c2cc3ccccc3n2C(=O)C(F)(F)F)cc2ccccc21)C(F)(F)F
inhibition [1]: 4.6% | inhibition [2]: 1.94% | inhibition [3]: -0.64%

CC(C)Cn1cc(C2CCN(CCN3CCC(CNC(=O)c4ccc(NC(=O)c5cc(Cl)cc(Cl)c5)cc4)CC3)CC2)c2ccccc21
inhibition [1]: 1.27% | inhibition [2]: 4.22% | inhibition [3]: 1.97%

Cc1ccc2nc(-c3ccc(C(=O)NCc4ccc(Cl)c(Cl)c4)cc3)[nH]c2c1C
inhibition [1]: 2.57% | inhibition [2]: 0.03% | inhibition [3]: 0.59%

COc1ccc(-c2ccc(NC(=O)c3cccc(C#N)c3)cc2)cc1CN1CCNCC1
inhibition [1]: 9.28% | inhibition [2]: 5.74% | inhibition [3]: 4.28%

COc1ccc(-c2cccc(NC(=O)c3ccc(Cl)cc3)c2)cc1CN1CCCN(C)CC1
inhibition [1]: 7.89% | inhibition [2]: 8.76% | inhibition [3]: 7.23%

CCN(CC)c1nc(N)c2c(N)nc3c(c2c1C#N)C(=O)CN3Cc1ccccc1
inhibition [1]: 7.21% | inhibition [2]: 6.8% | inhibition [3]: 6.97%

CC(C)(CNCc1ccc(Cl)cc1)c1nc(-c2ccc(Cl)c(O)c2)c(-c2ccncc2)[nH]1
inhibition [1]: 0.66% | inhibition [2]: 0.31% | inhibition [3]: -1.23%

CCNc1cc(C(=O)N[C@@H](Cc2ccccc2)[C@H](O)CNC23CC4CC(CC(C4)C2)C3)cc(N2CCCCS2(=O)=O)c1
inhibition [1]: 3.41% | inhibition [2]: 3.36% | inhibition [3]: -0.1%

O=C(Nc1ccc(-c2nc3ccccc3[nH]2)cc1)c1ccc(Cl)c([N+](=O)[O-])c1
inhibition [1]: 1.55% | inhibition [2]: 1.9% | inhibition [3]: 1.41%

CCOc1cc2ncnc(Nc3ccc(OCc4c(F)cccc4F)c(OC)c3)c2cc1OCC
inhibition [1]: 4.53% | inhibition [2]: 2.29% | inhibition [3]: 0.2%

CN1CCCC1CCNc1ncc2c(-c3ccc(NC(=O)Nc4cc(C(F)(F)F)ccc4F)cc3)nn(C)c2n1 (configuration not stated)
inhibition [1]: 3.33% | inhibition [2]: 1.92% | inhibition [3]: 3.95%

CCOC(=O)c1ccc(N2CCCCC2)c(NC(=O)C(Cl)(Cl)Cl)c1
inhibition [1]: -2.66% | inhibition [2]: -0.39% | inhibition [3]: -1.19%

C=CCn1c(SCC(=O)Nc2cc(C)ccc2OC)nc2sc(C)cc2c1=O
inhibition [1]: 4.32% | inhibition [2]: 3.15% | inhibition [3]: 2.13%

O=C(Nc1ccc2c(c1)CCN2C1CCN(Cc2cccc(C(F)(F)F)c2)C1)c1ccco1 (configuration not stated)
inhibition [1]: -2.78% | inhibition [2]: 0.28% | inhibition [3]: -0.47%

CN(C)CCNC(=O)c1cc2c(-c3ccc(Cl)cc3)nn(C)c2s1
inhibition [1]: 2.62% | inhibition [2]: 2.13% | inhibition [3]: 1.3%
